PubChem BioAssay (NCATS)
Records with an inconclusive call do not appear. The source made the active and inactive calls. Calls follow the shape of the dose curve; as a rule, active = well fitted inhibition curve with a large enough effect; inconclusive = small, poorly fitted or top-dose-only effect; inactive = no such curve, though single readings can be large or run the other way.

biological target: Rap guanine nucleotide exchange factor 3 (Homo sapiens) (UniProt O95398); assay: Confirmatory qHTS for antagonist of cAMP-regulated guanine nucleotide exchange factor 3 (EPAC1) (AID 1645880); details: EPAC1 Rap1B-BODIPY-GDP exchange, fluorescence; activity, negative = inhibition: at 115 µM (top of the series); also: nearly all actives have a fitted effect of over 55% in size
Summary of the method: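 Nucleotide exchange uses 100 nM EPAC1, 250 nM RAP1B-BODIPY-GDP and 50 uM GDP, with compounds in a concentration-titration series. After 5 min at room temperature, fluorescence (480 nm ex/540 nm em) is read every 5 min for 30 min. Data are normalized to control ATA and DMSO.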
Potency is read from the fitted curve at half-maximal effect.

Rap guanine nucleotide exchange factor 3 (Homo sapiens), sequence (O95398 whole entry, looked up): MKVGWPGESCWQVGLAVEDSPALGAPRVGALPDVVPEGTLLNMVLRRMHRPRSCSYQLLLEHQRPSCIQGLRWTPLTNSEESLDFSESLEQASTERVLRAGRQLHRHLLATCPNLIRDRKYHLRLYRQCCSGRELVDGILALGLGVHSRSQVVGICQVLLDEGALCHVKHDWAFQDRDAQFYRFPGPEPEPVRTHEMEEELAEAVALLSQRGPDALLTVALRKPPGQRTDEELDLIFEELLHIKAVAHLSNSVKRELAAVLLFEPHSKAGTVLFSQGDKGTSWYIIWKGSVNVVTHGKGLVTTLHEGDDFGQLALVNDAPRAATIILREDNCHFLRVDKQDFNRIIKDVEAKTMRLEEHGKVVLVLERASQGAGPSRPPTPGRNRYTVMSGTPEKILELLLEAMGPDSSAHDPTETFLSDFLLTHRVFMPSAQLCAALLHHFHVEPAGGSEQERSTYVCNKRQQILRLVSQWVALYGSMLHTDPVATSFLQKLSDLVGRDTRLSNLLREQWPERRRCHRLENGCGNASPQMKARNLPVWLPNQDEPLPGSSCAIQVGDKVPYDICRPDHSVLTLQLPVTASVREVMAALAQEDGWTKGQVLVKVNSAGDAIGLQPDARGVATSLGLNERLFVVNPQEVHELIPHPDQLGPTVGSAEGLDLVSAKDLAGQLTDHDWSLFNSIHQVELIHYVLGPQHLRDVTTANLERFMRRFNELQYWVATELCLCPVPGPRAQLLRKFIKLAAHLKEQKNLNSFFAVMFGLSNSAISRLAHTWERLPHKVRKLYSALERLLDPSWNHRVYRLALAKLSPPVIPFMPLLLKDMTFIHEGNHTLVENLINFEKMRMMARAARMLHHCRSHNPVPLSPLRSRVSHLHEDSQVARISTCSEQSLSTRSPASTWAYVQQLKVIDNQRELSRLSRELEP

Potency, inactive:
COc1cc2c(cc1NC(=O)C(C)Oc1ccc(Cl)cc1Cl)oc1ccccc12 (stereo not given)
CCn1c2ccccc2c2cc(NC(=O)c3ccc(=O)oc3)ccc21
CCCCCCn1c(=O)[nH]c2nc3cc(N)c(C)cc3nc2c1=O
OCCCCC#Cc1c(-c2ccsc2)sc2ccccc12
COC(=O)c1c(SC)nc2ccccc2c1OCc1ccc(Cl)cc1
COCc1ccccc1C1=CC(=O)C[C@H](c2ccc(F)cc2)C1
CC(NC(=O)c1ccc(Br)s1)c1ccncc1 (stereo not given)
COc1cccc(-c2nc(N3CCN(c4ccccc4)CC3)c3ccccc3n2)c1O
Cc1cc(Br)cc(C=Nc2ccc(N3CCOCC3)cc2)c1O
O=C1/C(=C\c2cccnc2)Sc2ccccc21
O=S(=O)(Nc1ccccc1N1CCCCC1)c1ccccc1
Cc1cccc(CNC(=O)c2ccc(-c3nc(CS(=O)(=O)c4ccccc4)c(C)o3)cc2)c1
Cc1ccc(CNc2cc(C)nc3nc(-c4ccc(C)cc4)nn23)cc1
CCOc1ccc(NC(=O)CSc2nc(-c3cccc(Cl)c3)nc3c2Cc2c(CO)cnc(C)c2O3)cc1
COc1cc(NC(=O)CCNC(=O)Cn2ccc3ccccc3c2=O)cc(OC)c1OC
COc1ccc(-n2c(O)c(/C=N/NS(=O)(=O)c3cc(C)ccc3C)c3ccccc3c2=O)cc1OC
CCOc1ccccc1N1CCN(C(=O)c2cc3c(s2)CCC3)CC1
COc1cc2c(cc1OC)C(c1cccc(Cl)c1)CC(=O)N2 (stereo not given)
OC(c1ccc2ccccc2n1)c1c(Cl)cccc1Cl (stereo not given)
CCc1ccc(CNC(=O)Cn2nc(C)n3c(cc4cc(C)ccc43)c2=O)cc1
Cc1cc(C)cc(NC(=O)c2sc3nc(-c4cc5ccccc5oc4=O)[nH]c(=O)c3c2C)c1
COc1ccc(C(NC(=O)c2cc(OC)ccc2OC)c2ccccc2)cc1 (stereo not given)
N#CC(C#N)=C1C=C2C=C(N3CCOCC3)CCC2CC1 (stereo not given)
COc1ccc(Br)cc1CN(C)CC(=O)Nc1c(Cl)cccc1Cl
Cc1cc2ccccn2c1C(=O)c1ccc(Cl)c([N+](=O)[O-])c1
CC(=O)c1cccc(NC(=O)Cn2cc(C(=O)c3cccc(Cl)c3)c(=O)c3ccc(C)nc32)c1
Cc1cccc(Cn2c(-c3cccs3)nc3ccccc32)c1
COc1cc(SC)ccc1C(=O)NC1CCCc2ccccc21 (stereo not given)
Cc1ccccc1SCC(=O)Nc1cc(C(F)(F)F)ccc1N1CCOCC1
CCN(C(=O)c1sc2cc(OC)ccc2c1Cl)c1ccccc1
COC(=O)C1=C(C)N(c2ccc(OC)cc2)C(C)=C(C(=O)OC)C1c1ccccc1
COc1ccc(-c2nc3ccccc3n2Cc2ccccc2)cc1
CCOc1ccccc1NC(=O)c1ccccc1-c1ccccc1
Cc1ccc(CNC(=O)CN(c2cc(C)cc(C)c2)S(=O)(=O)c2c(C)[nH]c(=O)[nH]c2=O)cc1
O=C(NCc1ccccc1F)c1ccc(CN2CC(=O)N3CCCCC3C2=O)cc1 (stereo not given)
CCOc1ccc(-n2cnc3scc(-c4ccc(OC)c(OC)c4)c3c2=O)cc1
Cc1ccc(-c2noc(-c3nnn(CC(=O)Nc4cc(Cl)ccc4C)c3N)n2)cc1

Potency, active:
CCOc1cc(CNc2ccc(O)cc2)ccc1OCc1ccc(Cl)cc1 84.9 µM
CCOc1cc(-c2ccc(OC(=O)c3ccc(OC)cc3)c(OC)c2)cc(=O)c2c(C)oc(C)c12 75.7 µM
Cc1ccc(S(=O)c2ccc([N+](=O)[O-])c3nonc23)cc1 (stereo not given) 23.9 µM
